Measurements: PubChem BioAssay (EPA / NIEHS)
Several values for one entry are separate records, joined by “and”; a condition that tells them apart may be missing. Identical values can stand only once. Records with an inconclusive call do not appear. Activity calls are given as the source filed them. The calls were made as follows: active = hit-call score of the fitted dose curve at least 0.9, where 1 is the maximum; inconclusive = response in the unintended direction; inactive = score below 0.9.

Assays:
[1] = TOX21_p53_BLA_p2_viability: Viability Assessment in the Tox21 HCT-116 p53 Agonism Beta-lactamase Assay, Phase 2 (AID 2283591);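 also: compound exposure lasted 16 h at 37 °C; actives lower the ATP signal meaning cytotoxicity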
Outline: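 HCT116 p53-bla cells, 4000/well, dosed after 5 h plating (217-fold dilution of DMSO stocks) and incubated 16 h at 37C. Viability taken as cellular ATP by CellTiter-Glo luminescence after 30 min RT; signal loss marks cytotoxicity.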

[2] = target: Cellular tumor antigen p53 (Homo sapiens) (UniProt P04637); assay: TOX21_p53_BLA_p2_ratio: Tox21 HCT-116 p53 Agonism Beta-lactamase Assay, Ratio, Phase 2 (AID 2283592)
Cellular tumor antigen p53 (Homo sapiens), sequence (P04637 whole entry, looked up): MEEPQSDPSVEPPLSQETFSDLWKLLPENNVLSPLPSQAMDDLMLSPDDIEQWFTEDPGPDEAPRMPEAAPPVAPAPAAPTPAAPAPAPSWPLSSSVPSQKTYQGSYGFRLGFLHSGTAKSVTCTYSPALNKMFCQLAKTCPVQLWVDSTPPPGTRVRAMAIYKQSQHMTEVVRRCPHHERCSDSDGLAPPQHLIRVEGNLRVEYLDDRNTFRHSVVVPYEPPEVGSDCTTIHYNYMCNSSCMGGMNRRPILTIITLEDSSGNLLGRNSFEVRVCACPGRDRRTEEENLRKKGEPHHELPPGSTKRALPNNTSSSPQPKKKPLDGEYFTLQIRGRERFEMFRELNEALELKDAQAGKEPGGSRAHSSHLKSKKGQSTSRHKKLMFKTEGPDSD
Outline: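 Ratio endpoint: beta-lactamase cleavage of CCF4-AM, blue (460 nm) over green (530 nm). HCT116 reporter line; 16 h treatment, 37C; substrate 2 h RT.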

[3] = TOX21_p53_BLA_p3_viability: Viability Assessment in the Tox21 HCT-116 p53 Agonism Beta-lactamase Assay, Phase 3 (AID 2283593);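 also: cells exposed to compound for 16 h before reading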
Outline: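 HCT116 cells, 4000/well, dosed 5 h after plating by pin transfer (217-fold dilution from DMSO stock) and incubated 16 h at 37C, 5% CO2. Viability read as ATP luminescence with CellTiter-Glo after 30 min at room temperature.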

[4] = target: Cellular tumor antigen p53 (Homo sapiens) (UniProt P04637); assay: TOX21_p53_BLA_p3_ratio: Tox21 HCT-116 p53 Agonism Beta-lactamase Assay, Ratio, Phase 3 (AID 2283596)
Outline: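 Cells were seeded at 4000/well, rested 5 h at 37C, then dosed with DMSO compound solutions (217-fold dilution) for 16 h. CCF4-AM substrate was loaded for 2 h at room temperature, and the 460/530 nm emission ratio was fitted for gain of signal versus DMSO.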

[5] = TOX21_p53_BLA_p4_viability: Viability Assessment in the Tox21 HCT-116 p53 Agonism Beta-lactamase Assay, Phase 4 (AID 2283597);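 also: hits lower the luminescence signal meaning cytotoxicity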
Outline: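 Cytotoxicity was inferred from loss of CellTiter-Glo luminescence. HCT116 cells had been dosed with compounds after 5 h plating, incubated 16 h at 37C and 5% CO2, and exposed to the CCF4-AM substrate for 2 h.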

[6] = target: Cellular tumor antigen p53 (Homo sapiens) (UniProt P04637); assay: TOX21_p53_BLA_p5_ratio: Tox21 HCT-116 p53 Agonism Beta-lactamase Assay, Ratio, Phase 5 (AID 2283599)
Outline: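 HCT-116 p53-bla cells (4000/well) plated 5 h, dosed with compound (217-fold DMSO dilution) for 16 h at 37 C; CCF4-AM substrate 2 h at room temperature. Activity is the 460/530 nm emission ratio (405 nm excitation), fitted in gain-of-signal direction versus DMSO.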

[7] = TOX21_p53_BLA_p5_viability: Viability Assessment in the Tox21 HCT-116 p53 Agonism Beta-lactamase Assay, Phase 5 (AID 2283600)
Outline: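 Luciferase-coupled ATP quantitation of cells treated for 16 h (37C, 5% CO2) with test chemicals delivered in DMSO via a 217-fold dilution; 4000 cells/well; reagent incubated 30 min at room temperature before luminescence reading.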

[8] = target: Cellular tumor antigen p53 (Homo sapiens) (UniProt P04637); assay: TOX21_p53_BLA_p4_ratio: Tox21 HCT-116 p53 Agonism Beta-lactamase Assay, Ratio, Phase 4 (AID 2283601)
Outline: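 HCT-116 p53 beta-lactamase reporter cells (4000/well) preincubated 5 h, then compound (217-fold dilution of DMSO stock) for 16 h at 37C. CCF4-AM substrate added 2 h at room temperature; 460/530 nm emission ratio fitted upward versus DMSO.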

Measured: AC50

CC(C)[C@@H]1CC[C@@H](C)C[C@H]1OC(=O)c1ccccc1O
active: [3] 37.3 µM
inactive: all other assays above

CCCCCCCCCCCCOCCOCCOCCOCCOCCOCCOCCOCCOCCO
active: [1] 31.5 µM | [2] 13.5 µM | [3] 27 µM | [4] 19.7 µM | [5] 20 µM | [6] 36.9 µM | [7] 23 µM | [8] 37.7 µM

CC(=C(CCO)SSC(CCO)=C(C)N(C=O)Cc1cnc(C)nc1N)N(C=O)Cc1cnc(C)nc1N
inactive: all assays above

CCCCN(CCCC)c1ccc(C(=O)c2ccccc2C(=O)O)c(O)c1
inactive: [2]
active: [1] 17.2 µM | [3] 23.1 µM | [4] 39.8 µM | [5] 21.2 µM | [6] 52.2 µM | [7] 20.3 µM | [8] 45.5 µM

CCCCCCCCCCCCCC[N+](C)(C)Cc1ccccc1
active: [5] 27.9 µM | [6] 40.8 µM | [8] 43.7 µM
inactive: all other assays above

CC(C)NCC1CCc2cc(CO)c([N+](=O)[O-])cc2N1 (configuration not stated)
inactive: all assays above

CC1(COc2ccc(CC3SC(=O)NC3=O)cc2)CCCCC1 (configuration not stated)
active: [1] 28.8 µM | [2] 36.7 µM | [3] 35.1 µM | [4] 27.1 µM | [5] 18.6 µM | [6] 27.6 µM | [7] 21.6 µM | [8] 34.7 µM

CCCCCCCC(=O)CC[C@@H]1[C@@H](C/C=C\CCCC(=O)OC(C)C)[C@@H](O)C[C@H]1O
active: [1] 36.2 µM | [2] 43.7 µM | [3] 43.7 µM | [5] 23 µM | [6] 43 µM | [7] 41.9 µM | [8] 43.6 µM
inactive: [4]

CCCCCCCC/C=C\CCCCCCCC(=O)NCc1ccc(O)c(OC)c1
active: [3] 41.5 µM
inactive: all other assays above

CC(C)OC(=O)OCOP(=O)(CO[C@H](C)Cn1cnc2c(N)ncnc21)OCOC(=O)OC(C)C
inactive: all assays above

c1cc(OCC2CO2)cc(OCC2CO2)c1 (configuration not stated)
inactive: [1] | [5] | [7]
active: [2] 14.3 µM | [3] 70.3 µM | [4] 20.4 µM | [6] 14.3 µM | [8] 63.2 µM

CC1=C(C(=O)OC(C)C)C(c2cccc([N+](=O)[O-])c2)C(C(=O)OC2CN(C(c3ccccc3)c3ccccc3)C2)=C(N)N1 (configuration not stated)
active: [1] 10.3 µM | [2] 18.3 µM | [3] 9.2 µM | [4] 17.7 µM | [5] 34.2 µM | [6] 43.6 µM | [7] 38 µM | [8] 43.5 µM

COCCCC/C(=N\OCCN)c1ccc(C(F)(F)F)cc1
inactive: all assays above

Cc1cc(O)c(C(C)(C)C)cc1Sc1cc(C(C)(C)C)c(O)cc1C
active: [1] 13.2 µM | [2] 37.9 µM | [3] 20 µM | [4] 33.4 µM | [5] 14.3 µM | [6] 40.9 µM | [7] 18.1 µM | [8] 31.5 µM

Cc1c(Cl)cccc1Nc1ncccc1C(=O)O
inactive: all assays above

CC[C@@]1([C@@H]2O[C@@H]([C@H]3O[C@@](O)(CO)[C@H](C)C[C@@H]3C)C[C@@H]2C)CC[C@H]([C@]2(C)CC[C@]3(C[C@H](O)[C@@H](C)[C@@H]([C@@H](C)[C@@H](OC)[C@H](C)C(=O)O)O3)O2)O1 (stereo in doubt)
inactive: all assays above

CCNC(=O)N1CCN(CCCC(c2ccc(F)cc2)c2ccc(F)cc2)CC1
inactive: all assays above

CC1=C[C@H](O)CC(C)(C)[C@H]1/C=C/C(C)=C/C=C/C(C)=C/C=C/C=C(C)/C=C/C=C(C)/C=C/C1=C(C)C[C@@H](O)CC1(C)C
inactive: [1] | [2] | [3]
active: [4] 39.9 µM | [5] 35.3 µM | [6] 38.4 µM | [7] 43 µM | [8] 34.8 µM

O=C1NCN(c2ccccc2)C12CCN(CCCC(c1ccc(F)cc1)c1ccc(F)cc1)CC2
active: [1] 37.3 µM | [2] 39.1 µM | [3] 35.9 µM | [4] 42.2 µM | [5] 23 µM | [6] 45 µM | [7] 35.1 µM | [8] 26.7 µM

O=c1c(-c2ccccc2)c1-c1ccccc1
active: [2] 23.8 µM | [4] 22.2 µM
inactive: all other assays above

CCO[Si](CCCCl)(OCC)OCC
active: [2] 87.7 µM | [4] 86.2 µM
inactive: all other assays above

COc1cc([C@@H]2c3cc4c(cc3C(O[C@@H]3O[C@@H]5COC(c6cccs6)O[C@H]5[C@H](O)[C@H]3O)C3COC(=O)[C@@H]32)OCO4)cc(OC)c1O (some centres not stated)
active: [2] 0.717 µM | [4] 0.939 µM | [6] 0.886 µM | [8] 0.841 µM
inactive: [1] | [3] | [5] | [7]

O[C@@H]([C@H](O)[C@H](O)CBr)[C@H](O)CBr
inactive: all assays above

CC(=O)O[C@H]1CC[C@@]2(C)C(=CC[C@H]3[C@@H]4CC[C@H](C(C)=O)[C@@]4(C)CC[C@@H]32)C1
inactive: all assays above

COc1cccc2c1[C@@H]1CN(CCCCn3c(=O)[nH]c4c(sc5ncc(-c6ccccc6)nc54)c3=O)C[C@@H]1CO2
active: [1] 39.8 µM | [5] 43.3 µM
inactive: all other assays above

O=C(CC(=O)C(F)(F)F)c1ccccc1
active: [3] 76.4 µM
inactive: all other assays above

Nc1c(N=Nc2ccc(-c3ccc(N=Nc4cc(S(=O)(=O)O)c5ccccc5c4N)cc3)cc2)cc(S(=O)(=O)O)c2ccccc12
inactive: all assays above

O=C1c2c(O)ccc([N+](=O)[O-])c2C(=O)c2c([N+](=O)[O-])ccc(O)c21
active: [1] 7.2 µM | [2] 25.4 µM | [3] 9.74 µM | [4] 28.7 µM | [5] 11.7 µM | [6] 30.2 µM | [7] 9.58 µM | [8] 20.7 µM

C[n+]1cc2c3c(ccc2c2ccc4cc5c(cc4c21)OCO5)OCO3
active: [1] 4.28 µM | [2] 4.96 µM | [3] 2.31 µM | [4] 2.32 µM | [5] 3.64 µM | [6] 5.66 µM | [7] 5.48 µM | [8] 9.14 µM

COc1cc2c(cc1OC)-c1cc(=Nc3c(C)cc(C)cc3C)n(C)c(=O)n1CC2
active: [1] 39 µM | [2] 35.6 µM | [3] 33.4 µM | [4] 36.7 µM | [5] 36 µM | [6] 41.3 µM | [7] 32.7 µM | [8] 36.6 µM

CC(C)c1nc(N(C)S(C)(=O)=O)nc(-c2ccc(F)cc2)c1/C=C/C(O)CC(O)CC(=O)O (configuration not stated)
inactive: all assays above

Nc1nc(F)nc2c1ncn2[C@@H]1O[C@H](CO)[C@@H](O)[C@@H]1O
active: [2] 21.1 µM and 20 µM | [4] 13.2 µM and 20.6 µM | [6] 22.5 µM and 25.2 µM | [8] 22.5 µM and 24 µM
inactive: all other assays above

C[C@@H]1CN(CCCn2c3ccccc3c3ccccc32)C[C@H](C)N1
active: [5] 28.9 µM
inactive: all other assays above

Brc1ccccc1-c1ccccc1
inactive: all assays above

Nc1ccc(S(=O)(=O)Nc2ccc(Cl)nn2)cc1
inactive: all assays above

COc1ccc(S(=O)(=O)Nc2nnc(CC(C)C)s2)cc1
inactive: all assays above

c1ccc(C(O[C@H]2CCCN(CCc3ccc4c(c3)OCO4)C2)c2ccccc2)cc1
inactive: all assays above

CCC(=O)O[C@]1(C(=O)CCl)[C@@H](C)C[C@H]2[C@@H]3C[C@H](F)C4=CC(=O)C=C[C@]4(C)[C@@]3(F)[C@@H](O)C[C@@]21C
inactive: all assays above

O=C(O)COC(=O)Cc1ccccc1Nc1c(Cl)cccc1Cl
inactive: all assays above
